Screening results from PubChem.
In the library only some 10% were active in any assay of this set; here they are far more common.
ALDH1A1 inh = qHTS Assay for Inhibitors of Aldehyde Dehydrogenase 1 (ALDH1A1) | Potency, µM (series often up to 75.3 µM), hits mostly inhibitors | Purified ALDH1A1, NADH fluorescence, propionaldehyde substrate | Aldehyde dehydrogenase 1A1 (Homo sapiens), P00352 | actives 7.3% (n = 220,000)
Target sequence (P00352 whole entry, looked up): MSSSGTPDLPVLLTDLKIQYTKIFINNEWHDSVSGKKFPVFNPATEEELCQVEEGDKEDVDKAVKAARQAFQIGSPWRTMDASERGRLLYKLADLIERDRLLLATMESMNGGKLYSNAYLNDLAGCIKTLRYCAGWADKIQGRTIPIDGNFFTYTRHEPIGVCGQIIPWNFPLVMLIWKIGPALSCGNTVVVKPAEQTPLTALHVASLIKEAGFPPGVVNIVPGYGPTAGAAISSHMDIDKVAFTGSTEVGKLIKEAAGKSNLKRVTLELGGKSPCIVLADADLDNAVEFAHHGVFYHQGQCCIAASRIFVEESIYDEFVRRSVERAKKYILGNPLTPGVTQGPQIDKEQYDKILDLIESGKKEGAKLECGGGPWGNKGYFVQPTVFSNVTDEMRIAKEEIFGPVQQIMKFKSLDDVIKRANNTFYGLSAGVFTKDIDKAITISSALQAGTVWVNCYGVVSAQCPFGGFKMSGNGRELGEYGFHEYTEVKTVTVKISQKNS
Lamin A splicing = qHTS Assay for Modulators of Lamin A Splicing. HeLa LMNA splicing GFP/RFP minigene ratio, 48 h. Potency, µM (doses to about 46.1 µM), usual class: inhibitors. actives 0.01% (n = 200,000). AID 1487, 2009; active = well fitted inhibition curve with a large enough effect in the signal ratio, with a control signal flat, not every such curve was filed as active; inconclusive = small, poorly fitted or top-dose-only effect, or effect the other way, or a change in a side signal; the % refers to the signal ratio
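Read-out is the ratio of GFP to DsRed2 object intensity, acquired by 488 nm laser-scanning cytometry on HeLa lamin A-EGFP minigene reporter cells. Compound incubation 48 hrs at 37 °C in Opti-MEM with 2% FBS; DMSO 0.5% final.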
KinaseGlo FLuc = Counterscreen for Luciferase (Kinase-Glo TM) Inhibition; Potency, µM (doses to about 38.3 µM), hits mostly inhibitors; Kinase-Glo luciferase, ATP luminescence, 8 min; actives 0.28% (n = 200,000); Luciferin 4-monooxygenase (Photuris pensylvanica), Q27757; active = well fitted inhibition curve with a large enough effect; inconclusive = small, poorly fitted or top-dose-only effect; note: nearly all actives have a fitted effect of over 60% in size
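Compounds were added to a substrate mix at pH 7.2 (50 mM imidazole, 10 uM ATP, within the enzyme's linear range), followed by Kinase-Glo detection reagent; luminescence was measured after 8 minutes at ambient temperature.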
PNC assembly inh = High Content Assay for Compounds that inhibit the Assembly of the Perinucleolar Compartment; PC3M PTB-GFP, PNC prevalence imaging, 16 h; stronger effect = lower value; activity change (PNC), negative = inhibition, % at 10 µM; actives 3.1% (n = 140,000);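 active = readout at or below -70, meaning at least 70% loss of cells showing the perinucleolar compartment, a nuclear body marking cancer cells; inconclusive = readout between -30 and a set limit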
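Compounds are pinned in duplicate onto adhered PC3M cells stably expressing GFP-tagged PTB and incubated 16 h at 37 C. Cells are then fixed, nuclei stained with Hoechst, and PNC-positive cells counted.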
HPGD inh = qHTS Assay for Inhibitors of HPGD (15-Hydroxyprostaglandin Dehydrogenase) | purified HPGD, NADH fluorescence kinetic, PGE2 substrate | actives 4.3% (n = 150,000) | AID 894, 2007 | 15-hydroxyprostaglandin dehydrogenase [NAD(+)] (Homo sapiens), P15428 | Potency, µM, hits mostly inhibitors
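20 nM HPGD preincubated 15 min at room temperature with compound in 50 mM Tris-HCl pH 8, 0.01% Tween 20. Started with 1 mM NAD+ and 30 uM prostaglandin E2; NADH fluorescence (360/450 nm) read 5 times over 30-s intervals, last minus first.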
Numbers stand for hits; n = inactive; u = inconclusive; x = no result shown; [ ] = remark or other dose. Unless noted, calls come from the whole dose curve; as a rule, active = well fitted inhibition curve with a large enough effect (not every such curve was filed as active); inconclusive = small, poorly fitted or top-dose-only effect, or another doubt; inactive = no such curve, though single readings can be large or run the other way.

SMILES | ALDH1A1 inh | Lamin A splicing | KinaseGlo FLuc | PNC assembly inh | HPGD inh
O=C(c1cnn(-c2nc3ccccc3s2)c1)c1ccccc1O | n | n | n | n | u
Cc1ccc(-n2ncc3c(Nc4ccc5c(c4)OCCO5)ncnc32)cc1C | x | n | x | x | x
O=C(COC(=O)Cc1ccsc1)Nc1ccc(Cl)c(S(=O)(=O)N2CCOCC2)c1 | n | n | n | -86.8 | n
Cc1ccc(NC(=O)NC2=N/C(=C(/C#N)C(=O)N3CCCC3)c3ccccc32)cc1 | 0.63µM | n | n | n | n
CCOc1ccc(C2CC(=O)NC(NC(=O)c3cccc(Cl)c3)=N2)cc1 (stereo not drawn) | x | n | x | x | x
CC1=C(C(=O)NCc2ccccc2F)C2(CCCCC2)OC1=O | x | n | x | x | x
CC1(C)CC(=O)C=C(Nc2ccccc2F)C1 | u | n | n | u | 22µM
CCCCNc1oc(-c2ccc(OC)cc2)nc1S(=O)(=O)c1ccccc1 | 22µM | n | n | n | u
Cc1cc2nc(-c3ccc(SCC(=O)Nc4ccc5c(c4)OCCO5)nc3)[nH]c2cc1C | u | n | 11µM | n | u
Cc1ccc2c(c1)N(CC(=O)NCc1cccc(Cl)c1)C(=O)c1cccnc1O2 | x | n | x | x | x
Cc1ccccc1NC(=O)COc1ccc2c(c1)OC(C)(C)CC2=O | 14µM | x | x | x | x
c1ccc(CNc2ccnc(-c3cccnc3)n2)cc1 | n | u | x | x | x
COc1ccc(N(C(=O)Cc2cccs2)C(C(=O)NC2CCCCC2)c2cccn2C)cc1OC (stereo not drawn) | n | n | n | -115.7 | n
O=C(O)c1ccc(COc2ccccc2Cl)cc1 | n | n | n | n | 13µM
CC(C)C(=O)NS(=O)(=O)c1ccc(N)cc1 | u | n | n | u | n
COC(=O)c1ccccc1NC(=O)C1CCCN(S(=O)(=O)c2ccc(F)cc2)C1 (stereo not drawn) | n | u | n | -89.1 | n
O=C1CC(c2ccccc2)NC(=O)N1 (stereo not drawn) | n | n | n | -81.4 | n
CC1(C)CC(=O)C2=C(C1)OC(N)=C(C#N)C2c1ccsc1 (stereo not drawn) | 25µM | n | n | u | n
N#CC(Cc1ccc(O)c(O)c1)C(=O)N1CCc2ccccc21 (stereo not drawn) | 8.9µM | u | n | x | 28µM
COc1ccccc1OCCC(=O)OCC(=O)Nc1cc(S(=O)(=O)N2CCOCC2)ccc1Cl | 6.3µM | n | n | x | x
CCCOC(=O)COC(=O)c1ccccc1NC(=O)c1ccccc1 | u | n | n | n | n
O=S(=O)(c1ccc(Br)cc1)N1CCn2cccc2C1c1ccc(Br)cc1 (stereo not drawn) | x | n | x | x | x
O=C(Nc1ccc2c(c1)OCO2)c1ccc2c(c1)OCO2 | u | n | u | u | n
CCOc1ccc(-c2csc(Cn3c(CN4CCN(C)CC4)nc4ccccc4c3=O)n2)cc1 | 14µM | n | x | n | x
COc1ccc(CCNC(=O)C(=O)NCC(c2cccs2)S(=O)(=O)c2ccc(F)cc2)cc1 (stereo not drawn) | x | n | x | x | x
SMILES | ALDH1A1 inh | Lamin A splicing | KinaseGlo FLuc | PNC assembly inh | HPGD inh
CC(=O)NCCNc1ccnc(-c2ccccc2C)n1 | u | n | x | x | x
CCOc1ccc(N2C(=O)CS(=O)(=O)C23C(=O)N(Cc2cccc(Cl)c2)c2ccccc23)cc1 (stereo not drawn) | x | n | x | x | x
Cc1ccsc1C(=O)OCC(=O)N1CCN(C(=O)c2ccco2)CC1 | n | n | n | x | x
O=S(=O)(c1ccc2ccccc2c1)N1CCN(C2Cc3ccccc3C2)CC1 | 28µM | n | n | n | n
COC(=O)c1cc2c(-c3ccccc3)c(C)c3ccccn3c-2c1C(=O)OC | 20µM | u | n | n | n
CCn1c(=O)cc(SCC(=O)NCc2ccc(C)o2)c2ccccc21 | n | n | n | n | 28µM
O=C(CSc1nnc(-c2ccc(Br)o2)n1Cc1ccccc1)c1ccccc1F | u | n | n | u | 32µM
O=C(c1ccc(Br)o1)N(Cc1ccccc1)Cc1ccccc1 | 0.794µM | u | n | n | n
CCOc1ccc2[nH]c(=O)c(CN(CCO)Cc3nnnn3CCc3ccccc3)cc2c1 | u | n | n | -85 | n
CCOc1ccc(NC(=O)CSC2=Nc3ccccc3C3=NC(CC(=O)NCc4ccc5c(c4)OCO5)C(=O)N23)cc1 (stereo not drawn) | x | n | x | x | x
N[C@H](Cn1ccc(=O)n(Cc2ccccc2C(=O)O)c1=O)C(=O)O | n | x | n | x | n
O=c1c2ccccc2c(-c2ccc(Cl)cc2)nn1-c1ccccc1 | n | n | n | n | n
c1ccc2c(c1)[nH]c1c(N3CCOCC3)ncnc12 | u | n | n | -119.2 | n
Cn1c(=O)c2c(n3c4ccccc4nc13)NC(=O)CC2c1cccc(F)c1 (stereo not drawn) | x | n | x | x | x
COc1cc(/C=N/O)cc(Br)c1OCC(=O)NCc1ccccc1 | u | n | n | u | 14µM
CCOC(=O)/C=C/CCCC=O | n | x | n | x | n
Cc1ccc(-c2csc(/C(C#N)=C(\O)CCl)n2)cc1 | u | x | n | x | x
Cc1nnc(C)n1/N=C/c1cccnc1 | n | n | n | u | n
Cc1[nH]n(-c2ncc(-c3ccc(Cl)cc3)s2)c(=O)c1C(c1ccc(Cl)cc1)C(C#N)C#N (stereo not drawn) | u | u | n | n | 10µM
CC(=O)N[C@@H](c1ccccc1)[C@]1(C)C[C@H]1[C@@H](C)C(=O)Nc1ccc2ccccc2c1 | n | x | n | x | n
Cc1ccc(-c2cc(C(=O)NCCc3ccccc3)c3ccccc3n2)cc1C | x | n | x | x | x
Cc1ccc(NC(=O)CNc2cccc(C)c2C)c(C)c1 | 8.9µM | n | n | n | 32µM
CCOc1ccc(NC(=O)CSc2nc(=O)[nH]c3c2CCC3)cc1 | x | n | x | x | x
CCOC(=O)c1sc2nc(-c3ccco3)c3c(c2c1N)CC(C)(C)OC3 | u | n | n | n | u
O=C(Nc1ccccc1)N1C2CCC1CC(O)(c1cccnc1)C2 (stereo not drawn) | n | n | n | u | n
SMILES | ALDH1A1 inh | Lamin A splicing | KinaseGlo FLuc | PNC assembly inh | HPGD inh
COc1cccc(-c2nnc3n2N=C(c2cc(OC)ccc2OC)CS3)c1 | n | n | n | n | 28.2µM
CCN(CC)S(=O)(=O)c1ccc2c(c1)nc(CCC(=O)Nc1ccc3c(c1)OCO3)n2CC | 2.82µM | u | n | n | n
CCOC(=O)N1CCN(c2ncnc3c2oc2nc(C(C)C)c4c(c23)CCC4)CC1 | 1µM | n | n | n | u
Cc1cc(C)c2c(N)c(C(=O)NCc3ccco3)sc2n1 | u | n | n | -98 | u
CC(=O)c1sc(-c2ccc(Cl)cc2)nc1C | n | n | n | x | x
Cc1cccc(N2CCN(S(=O)(=O)c3ccc(-c4cnc(C5CC5)o4)cc3)CC2)c1C | x | n | x | x | x
